Values without a mark were called inactive. Calls of active or inactive are those of the source. No stated cut-off is given here; in the data, active means fold change permeability below about 0.7 or above about 1.3; inactive means in between.

Data on 39 compounds can be found in PubChem BioAssay.

A short description of this test: compounds altering in vitro BBB leakiness – cell-based, FITC-avidin fluorescence, HTS, primary screen (AID 1963498). Further: test concentration not given here. To be noted: brain endothelial barrier, actives lie on both sides.
Take `O=c1c2ccccc2nc2n1CCc1c-2[nH]c2ccccc12`: the fold change permeability was 1.8 (active).

Take `Nc1cc(Cl)c(NC2=NCCN2)c(Cl)c1`: the fold change permeability was 1. The value for `O=C(O)C1=CCNCC1` was 1. Next, `CCCCn1c(-c2ccccc2)nc(-c2ccccc2)c1CN(Cc1ccc2c(c1)OCO2)Cc1ccc2c(c1)OCO2`: 1.3 (active); `Cc1c(OCC(F)(F)F)ccnc1CS(=O)c1nc2ccccc2[nH]1` (centres undefined): 1.6 (active). The value for `NC1(C(=O)O)CCc2cc(C(=O)O)ccc21` (centres undefined) was 1.1; that for `O=c1cc(-c2ccccc2)oc2c(O)c(O)ccc12` was 1.5 (active); that for `O=C(O)Cn1c(C(=O)Nc2nc(-c3ccccc3Cl)cs2)cc2ccccc21` was 1.3 (active). As for `CCCNC(=O)NS(=O)(=O)c1ccc(Cl)cc1`, the fold change permeability was 0.9.

As for `Oc1ccc2c(c1)CC[C@H](c1ccccc1)[C@@H]2c1ccc(OCCN2CCCC2)cc1`, the fold change permeability was 1.3 (active). Next, `CCc1cccc(N(C)C(N)=Nc2cccc3ccccc23)c1`: 1.1; `CC(C)N1CCN(S(=O)(=O)c2ccc(NC(=O)c3ccc(C(F)(F)F)cc3[N+](=O)[O-])cc2)CC1`: 1.4 (active); `O=C1N/C(=N/S(=O)(=O)c2cccc3ccccc23)S/C1=C\c1ccc(Br)cc1`: 1.3 (active). On to `CCCCCCC(=O)OC1CC(C)(C)NC(C)(C)C1`, for which the fold change permeability is 0.9.

`COCc1nc2c([nH]1)c(=O)n(C)c(=O)n2CC(C)C`: the fold change permeability was 0.8. The value for `Cc1cc(N2C[C@@H](C)N[C@@H](C)C2)ncc1-c1ccc(-c2nc3c(ccn3C)c(=O)[nH]2)cc1` was 1.3 (active); that for `CC(C)C[C@H]1C(=O)N2CCC[C@H]2[C@]2(O)O[C@](NC(=O)[C@@H]3C=C4c5cccc6[nH]c(Br)c(c56)C[C@H]4N(C)C3)(C(C)C)C(=O)N12` was 1.1; that for `COc1ccc(S(=O)(=O)Nc2nc(-c3cccc([N+](=O)[O-])c3)cs2)cc1OC` was 0.9. Next, `C[C@H](NCCc1ccc(O)cc1)[C@H](O)c1ccc(O)cc1`: 0.7 (active). Next, `N[C@@H](Cc1ccc(O)c(O)c1)C(=O)O`: 0.8; `CC(=O)O[C@H]1C[C@@H]2CC[C@@H]3[C@H](CC[C@@]4(C)[C@H]3C[C@H]([N+]3(C)CCCCC3)[C@@H]4OC(C)=O)[C@@]2(C)C[C@@H]1[N+]1(C)CCCCC1`: 1. With `O=C1Nc2ccc(I)cc2/C1=C/c1cc(Br)c(O)c(Br)c1`, the fold change permeability is 0.7 (active). Next, `O=C1c2cccc3c2[C@H](CCC3)CN1[C@@H]1CN2CCC1CC2`: 1.3 (active). The value for `CN1C2CCC1CC(OC(=O)c1c[nH]c3ccccc13)C2` (centres undefined) was 1.6 (active).

Regarding `Fc1cccc(/C=N\N=C/c2cccc(F)c2)c1`, the fold change permeability is 0.8. The value for `CC[C@@]1(O)C(=O)OCc2c1cc1n(c2=O)Cc2cc3c(CN(C)C)c(O)ccc3nc2-1` was 1; that for `COc1ccc(-c2cc3ncc(C)n3c(Nc3ncccc3C(N)=O)n2)cc1OC` was 1.6 (active); that for `C/C(O)=C(\C#N)C(=O)Nc1ccc(C(F)(F)F)cc1` was 1.2. Next, `COC1=C(OC)C(=O)c2ccccc2C1=O`: 1.4 (active); `O=C(O)c1ccc(-c2c[nH]c3ncc(-c4ccccc4)cc23)cc1C1CCCC1`: 1.4 (active). Next, `CCN(CC)CCn1c(=O)c(Cc2ccc(OC)cc2)nc2ccccc21`: 0.7 (active); `O=C(O)[C@H]1NCCC[C@H]1C(=O)O`: 1.

On to `Nc1nc(-c2ccccc2)c(Br)c(=O)[nH]1`, for which the fold change permeability is 1.7 (active). The value for `C[C@]12CCC(=O)C=C1CC[C@@H]1[C@@H]2CC[C@@]2(C)[C@H]1CC[C@]2(O)C(=O)CO` was 1.1.

For the compound `CCCCN(Cc1ccccc1)C(=O)c1ccc(S(=O)(=O)Nc2ccccc2)cc1`, the fold change permeability is 1.8 (active).

For `CCCNC(C)C(=O)Nc1ccccc1C` (centres undefined), the fold change permeability was 1. The value for `CC(=O)O[C@H]1C[C@@]2(C)[C@@H](C[C@@H](O)[C@H]3[C@@]4(C)CC[C@@H](O)[C@@H](C)[C@@H]4CC[C@@]32C)/C1=C(\CCC=C(C)C)C(=O)O` was 1; that for `CC(C)=CCc1cc2c(cc1O)oc(=O)c1c3ccc(O)cc3oc21` was 1.4 (active). The value for `CCCCS(=O)(=O)N[C@@H](Cc1ccc(OCCCCC2CCNCC2)cc1)C(=O)O` was 1.5 (active).
